Compound activity as filed in PubChem.
CRFBP-R2 block: blocks CRF-induced signaling of the CRF-BP/CRF-R2 complex. HEK293 CRF-R2/CRF-BP, CRF-induced calcium fluorescence. inhibition, % at 11.8 µM. 350,000 tested, 0.59% active. AID 588475;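 active = inhibition of the ligand-induced calcium signal above about 50% at the single tested concentration, limit read from the data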
CRFR2-BP ag: CRF-BP/CRF-R2 complex agonism; activation, % at 13.2 µM; HEK293 CRF-R2/CRF-BP, calcium dye fluorescence (FLIPR); percent of saturating CRF peptide response; 350,000 tested, 0.46% active;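 active = activation of at least 50%, plus an integration ratio under a set limit after plate pattern correction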;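 note: plate controls were neutral control wells without compound for no effect and CRF at EC100 for full effect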
ANO1 activ: activates or potentiates the mouse TMEM16A chloride channel. B-score at 10 µM. Q8BHY3. 340,000 tested, 0.3% active. HEK293 TMEM16A/YFP-H148Q/I152L, iodide quench fluorescence; stronger effect = lower value;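 active = fluorescence-ratio B-score plate-corrected deviation score at least 3 library SD below zero, with starting fluorescence score within 5 deviations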;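 note: channel opened by trigger with iodide after compound preincubation; score built on the fluorescence ratio of max minus min over baseline; more negative score means more quench and so TMEM16A activation or potentiation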
Target sequence (Q8BHY3 whole entry, looked up): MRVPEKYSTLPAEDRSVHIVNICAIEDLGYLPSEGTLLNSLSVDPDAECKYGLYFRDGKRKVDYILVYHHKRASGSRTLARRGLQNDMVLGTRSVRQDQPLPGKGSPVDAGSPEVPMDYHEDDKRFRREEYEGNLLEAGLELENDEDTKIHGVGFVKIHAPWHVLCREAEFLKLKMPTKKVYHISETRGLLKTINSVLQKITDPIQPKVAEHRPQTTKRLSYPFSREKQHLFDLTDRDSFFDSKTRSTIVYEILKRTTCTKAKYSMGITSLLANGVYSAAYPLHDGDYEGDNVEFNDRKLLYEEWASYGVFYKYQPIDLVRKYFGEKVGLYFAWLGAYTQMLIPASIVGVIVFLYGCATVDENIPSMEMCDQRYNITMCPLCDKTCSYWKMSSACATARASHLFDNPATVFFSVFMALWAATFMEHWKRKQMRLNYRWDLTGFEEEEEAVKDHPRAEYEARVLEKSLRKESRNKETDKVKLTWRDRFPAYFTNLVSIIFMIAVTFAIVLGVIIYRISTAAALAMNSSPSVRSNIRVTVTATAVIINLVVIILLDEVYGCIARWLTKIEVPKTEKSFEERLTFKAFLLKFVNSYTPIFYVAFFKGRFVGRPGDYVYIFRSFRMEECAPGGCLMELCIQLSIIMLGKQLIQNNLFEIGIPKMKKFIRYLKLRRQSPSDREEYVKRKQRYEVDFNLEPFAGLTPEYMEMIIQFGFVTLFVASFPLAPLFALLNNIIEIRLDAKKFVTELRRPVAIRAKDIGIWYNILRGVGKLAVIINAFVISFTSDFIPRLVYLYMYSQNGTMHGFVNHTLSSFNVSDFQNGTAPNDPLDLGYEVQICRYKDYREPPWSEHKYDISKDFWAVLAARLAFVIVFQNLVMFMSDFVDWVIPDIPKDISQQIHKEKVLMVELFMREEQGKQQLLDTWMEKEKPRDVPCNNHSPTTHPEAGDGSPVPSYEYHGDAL
TMEM16A inh: inhibitors of mouse TMEM16A calcium-activated chloride channel. HEK293 TMEM16A/YFP iodide influx fluorescence, ionomycin. 310,000 tested, 1.2% active. Q8BHY3. normalized B-score (activity score, 25-100; higher = stronger inhibition) at 10 µM;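 active = ratio plate-corrected score three or more library SD toward inhibition, starting fluorescence score within five deviations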;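 note: score derived from kinetic fluorescence span divided by baseline fluorescence per well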
GRIN3A LBD mod: modulators (binders) of human NR3A ligand-binding domain; Tm shift relative to glycine control, % at 25 µM; NR3A LBD differential scanning fluorimetry, Tm shift; 0% = protein alone, 100% = glycine-bound protein; 340,000 tested, 2.5% active; AID 1259313;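 active = melting temperature shift of at least 10% of the positive control shift, at one fixed dose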
MPTP block: permeability transition pore inhibition; inhibition, % at 10 µM; 360,000 tested, 1.4% active; isolated mouse mitochondria, Ca2+ swelling absorbance, 30 min; AID 602449;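 active = inhibition of 50% or more, scaled per plate between neutral and stimulator controls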;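 note: 0% = DMSO wells given calcium and 100% = 1 mM EGTA wells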
* hit, by the source's call; i = inactive; . = no result given. Compounds with a hit are over-represented: about 5.1% of the library has one in this group of screens.

SMILES	CRFBP-R2 block	CRFR2-BP ag	ANO1 activ	TMEM16A inh	GRIN3A LBD mod	MPTP block
CC1(C)CCC(=O)c2ccccc21	-4	-1	i	.	0	0
N#CCC(=O)N/N=C/c1c2ccccc2cc2ccccc12	-7	0	i	i	-1	2
COC(=O)c1ccccc1COc1cccn2c(N(C)Cc3cccs3)c(C)nc12	.	.	.	.	.	31
CCOC(=O)c1c(C)oc2c1c(CN1CCN(C(=O)OCC)CC1)c(O)c1ccccc12	-19	-2	i	i	10*	0
COC(=O)Nc1ccc(S(=O)(=O)N2CCC(C)CC2)cc1	4	-1	i	i	13*	-2
COc1cc(NC(=O)c2ccc(OC)c([N+](=O)[O-])c2)ccc1NC(=O)c1cccs1	4	2	i	i	38*	2
Nc1nc(CN2CCc3ccccc3C2)nc(Nc2ccccc2)n1	74*	2	i	i	-2	0
COC1CC(=O)C2OC(c3ccccc3)OCC2O1 (stereo unspecified)	-22	-1	.	.	.	0
Cc1[nH]c2ccccc2c1/C=N/Nc1ccc(F)cc1F	.	.	.	i	.	.
COc1ccccc1NS(=O)(=O)c1ccc(C(=O)N2CCCC(C(F)(F)F)C2)cc1 (stereo unspecified)	-27	11	i	.	1	0
COc1ccccc1-c1nc(C#N)c(N2CCN(Cc3ccccc3)CC2)o1	-2	-1	i	i	-5	-3
C=CCOc1ccc(C=NNc2ccc(S(=O)(=O)Nc3ccccc3C(=O)O)cc2[N+](=O)[O-])cc1OC	67*	0	i	.	9	12
NC(=S)N/N=C/c1c[nH]c2ccccc12	-5	0	i	i	-5	3
Cc1nc2c(C)cccc2cc1C(=O)N/N=C/c1cccnc1	6	0	i	i	14*	1
Cc1cc2oc(C(=O)Nc3ccc(S(N)(=O)=O)cc3)c(C)c2cc1Cl	8	4	i	i	24*	4
CCC(C)NC(=O)CN1C(=O)CSc2ccc(S(=O)(=O)N3CCCC3)cc21 (stereo unspecified)	0	0	i	i	-2	0
CCN(Cc1ccccc1)c1ccc(/C=N/NS(=O)(=O)c2cccc([N+](=O)[O-])c2)cc1	16	-2	i	i	10*	5
CCOc1ccc(N/C(N)=N/c2nc(C)cc(C)n2)cc1	-69	141*	i	i	0	0
O=[N+]([O-])c1[nH]cnc1/C=C/c1ccccc1	21	-2	i	i	22*	2
O=C(Nc1cc(C(=O)Nc2ccccc2C(=O)O)cc(C(=O)Nc2ccccc2C(=O)O)c1)c1ccccc1	104*	0	i	i	-3	-1
COc1ccc(NC(=O)Nc2ccccc2F)cc1	31	-3	i	i	6	-2
CCc1ccccc1N(CC(=O)NCc1ccco1)C(=O)CCC(=O)Nc1nccs1	3	-2	i	i	1	0
O=C(COC(=O)c1ccc2[nH]c3c(c2c1)CCCC3)Nc1ccc(Cl)cc1Cl	-27	1	i	i	27*	38
CC1=Nc2ccccc2/C1=C\c1sc(Nc2ccc(C)cc2)nc1O	-14	-3	i	i	21*	4
CC(C)c1ccc(CC(=O)N2CCC2(C)C(=O)NS(=O)(=O)c2ccc(Cl)s2)cc1 (stereo unspecified)	.	.	.	.	.	1
SMILES	CRFBP-R2 block	CRFR2-BP ag	ANO1 activ	TMEM16A inh	GRIN3A LBD mod	MPTP block
CCNC(=O)C1CCCN(C(=O)c2c(-c3ccccc3)noc2C)CC1 (stereo unspecified)	.	.	.	.	.	-2
O=C(NNC(=O)c1cc2ccccc2cc1O)c1cccs1	-6	-1	i	i	-4	1
COc1ccc(-n2c(=O)cc(N3CCN(c4ccccc4OC)CC3)[nH]c2=O)cc1	-3	-1	i	i	0	4
Cc1nc(SCc2nc3ccc(Br)cc3[nH]2)c2oc3ccccc3c2n1	6	0	i	.	-1	44
Cc1cc(C(C#N)c2ccccc2F)n2ncnc2n1 (stereo unspecified)	12	1	i	i	15*	2
O=[N+]([O-])c1ccc(N/N=C/c2cccc(O)c2O)c(S(=O)(=O)N2CCOCC2)c1	9	-1	i	i	30*	20
CCOc1cccc(OCCOCCNC(C)(C)C)c1	5	0	i	i	16*	-1
O=C(CN1C(=O)NC2(CCc3ccccc32)C1=O)c1ccc(F)c(F)c1 (stereo unspecified)	-6	-3	i	i	0	-2
